Rows were chosen to be rich in hits. Some 12% of all compounds tested hit in one or more screens of this group.
JMJD2A Tudor inh = qHTS Assay for Inhibitors of JMJD2A-Tudor Domain; Potency, µM (series often up to 114 µM), for inactives: top-dose activity change, negative = inhibition, hits mostly inhibitors; hit rate 4.4% among 390,000; Lysine-specific demethylase 4A (Homo sapiens), O75164; AID 504339, 2011; AlphaScreen JMJD2A-Tudor / H3K4me3 peptide binding; note: % is set by controls: 0 for no effect and ±100 for the full control effect; nearly all actives have a fitted effect of over 50% in size
BAZ2B block = qHTS Assay for Inhibitors of BAZ2B; AlphaScreen BAZ2B-H3K14Ac peptide displacement; Potency, µM (doses to about 114 µM), for the others: at the top dose activity change, negative = inhibition, usual class: inhibitors; Bromodomain adjacent to zinc finger domain protein 2B (Homo sapiens), Q9UIF8; hit rate 4.4% among 360,000; note: % is set by controls: 0 for no effect and ±100 for the full control effect; nearly all actives have a fitted effect of over 60% in size
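AlphaScreen displacement: compounds (up to 110uM) incubated 30 min at room temperature with a preformed 50 nM BAZ2B/50 nM biotinylated H3K14Ac peptide complex in PBS pH 7.4 with Tween-20. Donor and acceptor beads at 10 ug/mL final added, 20 min light-protected before reading.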
PLK1 PBD inh = qHTS for Inhibitors of PLK1-PDB (polo-like kinase 1 - polo-box domain): Primary Screen. Serine/threonine-protein kinase PLK1 (Homo sapiens), P53350. Plk1 PBD binding of FITC phosphopeptide, fluorescence polarization. Potency, µM, for inactives: max response, negative = inhibition, hits mostly inhibitors. hit rate 2.8% among 360,000; note: series mostly up to about 57 µM; % is set by controls: 0 for no effect and ±100 for the full control effect; nearly all actives have a fitted effect of over 65% in size
HP1b chromo inh = HTS for Inhibitors of HP1-beta Chromodomain Interactions with Methylated Histone Tails | Chromobox protein homolog 1 (Homo sapiens), P83916 | AlphaScreen HP1-beta / biotin-H3K9me3 peptide binding | Potency, µM (doses to about 114 µM), without a hit: at the top dose activity change, negative = inhibition, hits mostly inhibitors | hit rate 0.56% among 390,000 | AID 540317, 2011; note: nearly all actives have a fitted effect of over 70% in size
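AlphaScreen: HP1-beta (50 nM) preformed 30 min with biotin-H3(1-18)K9me3 peptide (50 nM) in PBS pH 7.4, 0.01% Tween-20. Compound added for 30 min at RT, then streptavidin donor/nickel chelate acceptor beads (10 ug/mL) for 30 min.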
Sfp inh = qHTS Assay for Inhibitors of Bacillus subtilis Sfp phosphopantetheinyl transferase (PPTase) | hit rate 3.5% among 310,000 | Potency, µM, for the others: largest response in the series, negative = inhibition, most hits filed as inhibitors | AID 1490, 2009 | Biochemical Sfp PPTase activity, qHTS;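 note: the enzyme is Sfp with the accession as filed and its product quenches rhodamine fluorescence; 0% = enzyme reaction without inhibitor and -100% = no enzyme wells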
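Compounds were incubated with enzyme (final 15 nM) for 15 min at room temperature before substrate addition started the reaction. Fluorescence at 525 nm excitation, 598 nm emission was recorded immediately and after 30 minutes.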
G9a inh = qHTS Assay for Inhibitors of Histone Lysine Methyltransferase G9a | Histone-lysine N-methyltransferase EHMT2 (Homo sapiens), Q96KQ7 | G9a H3K9 monomethylation, AlphaScreen, 2 h | Potency, µM (highest dose often 102 µM), for the others: top-dose activity, negative = inhibition, actives largely listed as inhibitors | hit rate 8.8% among 350,000; note: % is set by controls: 0 for no effect and ±100 for the full control effect; nearly all actives have a fitted effect of over 75% in size
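Methyltransferase reactions run at room temperature for 2 h (20 nM enzyme, 500 nM biotin-H3K9 peptide, 20 uM SAM) after a 15 min compound preincubation; product detected by AlphaScreen beads and anti-H3K9me1 antibody.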
TbPYK confirm = qHTS of Trypanosoma Brucei Inhibitors: Confirmatory Assay for Cherry-picked Compounds; hit rate 67% among 890; recombinant TbPYK, Kinase-Glo ATP luminescence; shares compounds with PLK1 PBD inh; Potency, µM (titrated, usually from 76.9 µM), inactives show top-dose activity change, negative = inhibition, actives largely listed as inhibitors; note: % is set by controls: 0 for no effect and ±100 for the full control effect; nearly all actives have a fitted effect of over 70% in size
TbPYK ADP-Glo = qHTS of Trypanosoma Brucei Inhibitors: Orthogonal Assay for Cherry-picked Compounds. shares compounds with PLK1 PBD inh. recombinant TbPYK, ADP-Glo luminescence, 60 min. hit rate 62% among 890. AID 720584, 2013. Potency, µM (series often up to 76.9 µM), inactives show top-dose activity change, negative = inhibition, actives largely listed as inhibitors; note: % is set by controls: 0 for no effect and ±100 for the full control effect; nearly all actives have a fitted effect of over 75% in size
Active calls of the source: *; u = inconclusive; x = no result given; [ ] = remark or other dose. Calls come from the whole dose curve; as a rule, active = well fitted curve in the direction sought with a large enough effect; inconclusive = small, poorly fitted or top-dose-only effect, or another doubt; inactive = no such curve, though single readings can be large; an effect the other way counts as inactive or inconclusive. Potency is the fitted concentration of half-maximal effect.

SMILES | JMJD2A Tudor inh | BAZ2B block | PLK1 PBD inh | HP1b chromo inh | Sfp inh | G9a inh | TbPYK confirm | TbPYK ADP-Glo
COc1ccc(N2CSC3=C(C#N)C(c4cc(OC)c(OC)cc4OC)CC(=O)N3C2)c(OC)c1 (stereo unspecified) | 20µM* | 44.7µM* | 11.9µM* | 20µM* | 3.55µM* | 3.55µM* | 0.631µM* | 2.82µM*
CC(Nc1ccc(N2CCOCC2)cc1)C(=O)N1c2ccccc2CC1C (stereo unspecified) | u | 35.5µM* | -0.3% | -11.9% | 10µM* | x | 3.16µM* | 7.08µM*
Cc1ccc(/C=C/C(=O)Nc2cccnc2)o1 | u | 1.1% | u | u | -14.6% | 3.55µM* | 28.2µM* | 39.8µM*
COc1ccc(C(=O)NCC(=O)OCC(=O)NC2CCCCCC2)cc1OC | -2.0% | x | -3.2% | 36.2% | x | x | x | x
O=C(c1ccc2c(=O)n(Cc3ccccc3)c(=S)[nH]c2c1)N1CCOCC1 | -4.2% | -1.8% | 0.9% | 34.6% | -6.1% | u | x | x
O=[N+]([O-])c1cc2no[n+]([O-])c2cc1N1CCCCC1 | 44.7µM* | x | 2.67µM* | 14.1µM* | x | x | 2.24µM* | 3.55µM*
Cn1c(SCC(=O)N2CCCc3ccccc32)ncc(C(=O)Nc2ccc(Cl)cc2)c1=O | -15.6% | -2.3% | x | 17.1% | x | 13.6%[59 µM] | x | x
O=C1CCCCCCC1Sc1ccccc1[N+](=O)[O-] (stereo unspecified) | -17.1%[11.4 µM] | u | u | u | -29.7% | 11.2µM* | 12.6µM* | u
O=C(NC1CCCCCC1)C1c2ccccc2C(=O)N1Cc1ccc(F)cc1 (stereo unspecified) | -4.4% | 16.2% | x | 66.9% | x | 23.5%[59 µM] | x | x
O=C(N[C@@H]1c2ccccc2CC[C@@H]1OCc1ccccc1)c1ccc(-c2ccccc2)cc1 | -0.7% | x | -0.2% | 62.0% | x | x | x | x
CC1COCC(C)N1C1=C(Cl)C(=O)c2ccccc2C1=O (stereo unspecified) | 3.16µM* | x | 13.4µM* | 12.6µM* | x | x | u | u
COc1ccc2nc(Nc3sc4c(c3C(N)=O)CCCC4)sc2c1 | u | u | u | 22.4µM* | 44.7µM* | 3.16µM* | 6.31µM* | 7.94µM*
O=C(O)c1ccc(CSc2nnc(-c3cccnc3)n2-c2ccc(Br)cc2)cc1 | u | -29.4% | -14.1% | 59.0% | 23.3% | 5.3%[12.7 µM] | 2.51µM* | 3.55µM*
CCn1c(N)c(C(=O)NCc2cccnc2)sc1=S | -7.9% | -33.2% | -27.3% | -8.0% | -13.4% | -4.6%[59 µM] | x | x
COc1cc(OC)c(C2CC(=O)N3CN(c4ccc(C)cc4)CSC3=C2C#N)cc1OC (stereo unspecified) | 4.47µM* | u | 21.2µM* | u | 5.01µM* | -20.8%[2.33 µM] | 1.41µM* | 1.26µM*
CC(C)c1ccc(/C=C/C(=O)Nc2nn[nH]n2)cc1 | x | -15.9% | x | x | 20.8% | u | x | x
O=C(CN1CCN(c2ccc(O)cc2)CC1)Nc1ccc2c(c1)OCCO2 | 79.4µM* | -32.7% | 10.4% | u | 10µM* | 7.94µM* | 22.4µM* | 31.6µM*
CC(C)S(=O)(=O)N1CCN(c2nc(-c3cccs3)nc3ccccc23)CC1 | -17.7% | x | x | 38.8% | x | x | x | x
CCOc1ccccc1N1CSC2=C(C#N)C(c3c(OC)ccc4ccccc34)CC(=O)N2C1 (stereo unspecified) | 35.5µM* | 50.1µM* | 18.9µM* | u | 3.16µM* | 0.562µM* | 1.41µM* | 1.78µM*
COc1ccc(/C(C)=N/NC(=O)Cc2ccc(Cl)cc2)cc1 | -6.2% | 0.3% | -3.8% | 26.5% | -7.4% | x | x | x
CNC(=O)CSc1n[nH]c(-c2cc(Cl)ccc2OC)n1 | 4.5% | -7.9% | -10.1% | 21.6% | 20.2% | -26.8% | x | x
Cc1ccc(-c2cc(C(=O)Nc3cccnc3)c3ccccc3n2)o1 | 22.4µM* | -33.1% | u | u | u | 8.91µM* | u | -27.5%
N#C/C(=C\c1ccco1)C(=O)NCc1ccccc1 | -15.7% | -14.3% | u | 47.4% | 9.9% | 4.7% | x | x
O=C(Nc1ccc(C(=O)N2CCCC2)cc1)c1ccccc1F | 0.0% | 0.4% | -4.4% | 8.0% | 0.6% | u | 25.1µM* | 10.1%
O=C(CN1C(=O)S/C(=C/c2cccs2)C1=O)N1CCCC1 | -14.6% | u | -4.6% | 18.4% | x | -12.4%[59 µM] | x | x
SMILES | JMJD2A Tudor inh | BAZ2B block | PLK1 PBD inh | HP1b chromo inh | Sfp inh | G9a inh | TbPYK confirm | TbPYK ADP-Glo
CCCCOc1ccc(C(=O)N/C(=C/C=C/c2ccccc2)C(=O)NC)cc1 | -31.1% | -28.6% | -20.3% | 6.8% | u | -50.2% | x | x
O=c1oc2ccccc2nc1/C=C(\O)c1ccccc1 | -3.7% | u | -9.1% | 50.5% | u | x | x | x
CCOC(=O)Cc1csc(NC(=O)CCC(=O)O)n1 | -2.0% | -23.2% | -5.7% | 24.4% | 17.6% | x | x | x
Cc1[nH]cnc1C(=O)N/N=C/c1c(Cl)cccc1Cl | -27.4% | u | 1.2% | 4.4% | 3.1% | 1.0%[12.7 µM] | 20µM* | 12.3%
COc1cc(/C=N/N=C2/NC(=O)C(CC(=O)O)S2)ccc1OCc1ccc(Cl)cc1 (stereo unspecified) | -33.6% | u | -22.6% | 30.1% | -5.2% | 5.6% | 15.8µM* | 35.5µM*
Cc1ccc(/C=C/C(=O)Nc2nn[nH]n2)o1 | 35.5µM* | 35.5µM* | -25.2% | -21.3% | -90.0% | u | 25.1µM* | 39.8µM*

High-throughput results: PubChem, National Center for Advancing Translational Sciences (NCATS)
